From PubChem BioAssay AID1159580 (chemical genetic matrix, 2015)
Screen size: about 5,500 compounds; about 2,000 (36%) were called active. Inconclusive results (about 18%) are left out. Cut-off read from the data, not from the text of the source: active = normalized growth mostly below about 0.91 (no sharp cut-off); inconclusive = no clear call, values can overlap the other calls; inactive = mostly above about 0.92. Some of the results follow.

Assay: chemical genetic growth profiling, strain panel (AID 1159580);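 note: tested at 20 µM; growth read once vehicle control cultures reached saturation at 30 °C; 1 = growth at the plate median or of vehicle wells; lower values mean less growth of the strain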
Conditions: S. cerevisiae deletion strains, growth OD

Measured: normalized growth

C=C1CC2C3C=C(C)C4=CC(=O)CC[C@]4(C)C3CC[C@]2(C)[C@@]1(OC(C)=O)C(C)=O (stereo partly drawn)
inactive: locus YHR030C, strain SLT2, hits give low values 0.955 | locus YHR079C, strain IRE1, hits give low values 0.933 | locus YJL095W, strain BCK1, hits give low values 0.955 | locus YJR066W, strain TOR1, hits give low values 0.922 | locus YLR113W, strain HOG1, hits give low values 0.92 | locus YNL183C, strain NPR1, hits give low values 0.876 | locus YOR231W, strain MKK1, hits give low values 0.955 | locus YPL256C, strain CLN2, hits give low values 0.916
